Our source for the B-score values is PubChem BioAssay AID488977 (Johns Hopkins Ion Channel Center, 2010).

The whole screen tested about 310,000 compounds, of which about 1,500 (0.48%) were called active.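 Rule for the calls: active = initial fluorescence not abnormally high and integrated response B-score, plate-corrected, over 3 SD above library mean; inactive = the rest.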 Many of the other results were omitted from the sample, so actives are more common in it than they were.

Sequence of High affinity choline transporter 1 (Homo sapiens) (Q9GZV3 whole entry, looked up): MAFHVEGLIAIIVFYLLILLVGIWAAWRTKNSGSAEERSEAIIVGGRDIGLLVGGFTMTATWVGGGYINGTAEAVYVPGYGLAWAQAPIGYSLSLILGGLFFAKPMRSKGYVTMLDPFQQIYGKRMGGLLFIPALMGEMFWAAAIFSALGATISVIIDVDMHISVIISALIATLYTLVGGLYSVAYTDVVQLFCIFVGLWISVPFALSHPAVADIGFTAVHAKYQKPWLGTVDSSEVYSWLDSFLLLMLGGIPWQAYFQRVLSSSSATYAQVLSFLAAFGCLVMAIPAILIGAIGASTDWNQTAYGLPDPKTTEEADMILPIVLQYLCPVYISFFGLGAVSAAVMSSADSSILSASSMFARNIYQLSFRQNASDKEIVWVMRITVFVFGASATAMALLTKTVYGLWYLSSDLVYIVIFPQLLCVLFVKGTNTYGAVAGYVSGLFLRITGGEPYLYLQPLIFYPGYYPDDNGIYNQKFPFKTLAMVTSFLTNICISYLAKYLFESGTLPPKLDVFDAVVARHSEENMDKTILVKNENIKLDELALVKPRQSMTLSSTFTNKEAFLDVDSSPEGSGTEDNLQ

The test has as its target High affinity choline transporter 1 (Homo sapiens) (UniProt Q9GZV3). As to the kind of experiment: CHT positive allosteric modulators, primary screen, cell-based, membrane potential dye, choline EC20 (AID 488977). The conditions noted are these: CHT-expressing cells, at 10 µM, LV-AA mutant CHT in HEK293 cells; hits give high values.
`Cc1ccc(Cn2cc(C(=O)NN)c(=O)c3ccc(F)cc32)cc1`: the B-score entry was “inactive”.

`COc1ccc(C(=O)NCc2cn3ccccc3n2)cc1`: the B-score entry was “inactive”.

For `COc1cccc(OCCCN2CCCCCC2)c1`, the B-score entry is “inactive”.

As to `O=C1c2ccccc2C(=O)c2c1cccc2N1CCN(CCO)CC1`, the B-score is 8.6 (active).

For `COc1ccc(C(=NN)c2ccc(OC)cc2)cc1`, the B-score entry was “inactive”.

For `CCN1/C(=C/c2ccc3ccc(C)cc3[n+]2CC)Sc2ccccc21`, the B-score is 7.76 (active).

Turning to `C=CCNc1nnc(SCC(=O)N2CCCCC2)c2ccccc12`, the B-score result was “inactive”.

With `C1=C(CCNc2ncnc3c2cnn3-c2ccccc2)CCCC1`, the B-score result was “inactive”.

With `Cc1ccc(C(=O)NC2CCCC(C)C2C)cc1S(=O)(=O)N1CCCCC1` (configuration not stated), the B-score result is “inactive”.

`CCCCN(C1CCS(=O)(=O)C1)S(=O)(=O)c1ccc(C(C)C)cc1` (configuration not stated): the B-score result is “inactive”.

As for `O=C(c1ccccc1)N1CCN(c2ccc([N+](=O)[O-])c(NCc3ccco3)c2)CC1`, the B-score entry was “inactive”.

Take `CCN1C(=NCCc2cccnc2)N[C@@H](c2ccccc2)[C@H](C(=O)OC)[C@H]1C`: the B-score was 6.5 (active).

For `Cc1ccccc1NC(=O)COc1cccc2c1CCNC2=O`, the B-score entry is “inactive”.

`COc1ccc(NC(=O)CN(C)C(=O)c2cccc(S(=O)(=O)N3CCN(c4ccccc4)CC3)c2)cc1`: the B-score result was “inactive”.

Take `Cc1cc(NC(=O)Nc2ccccc2)n(-c2ccccc2)n1`: the B-score entry was “inactive”.

With `CCCCOC(=O)Cn1c(=N)n(CCN(CC)CC)c2ccccc21`, the B-score entry was “inactive”.

Take `CCN(CC)c1ccc(S(=O)(=O)N2CCCCC2)cc1NC(=O)C1=COCCO1`: the B-score entry is “inactive”.

Turning to `CCN1C(=O)[C@H]2[C@@H](c3ccc(-c4ccc(F)cc4)cc3)N[C@@](Cc3ccccc3)(C(=O)OC)[C@H]2C1=O`, the B-score result is “inactive”.

Take `COC(=O)[C@]1(C)N[C@H](c2ccc(-c3ccc(Cl)c(Cl)c3)cc2)[C@@H]2C(=O)N(C)C(=O)[C@@H]21`: the B-score entry was “inactive”.

For the compound `CCOC(=O)C(C)Sc1nc2ccccc2c(=O)n1CC1CCCCC1` (configuration not stated), the B-score result was “inactive”.

On to `CCCC(=O)Nc1ccc(Cl)c(NC(=O)c2ccc(Br)o2)c1`, for which the B-score entry was “inactive”.

For the compound `COc1ccc(Cl)cc1NC(=O)CN(C)C(=O)c1cc2ccccc2cc1OC`, the B-score entry was “inactive”.

On to `O=C(COC(=O)Cc1c[nH]c2ccccc12)NCCc1ccccc1`, for which the B-score entry was “inactive”.

For `COc1ccc(S(=O)(=O)N2CCCCC2)cc1NC(=O)C1CC(=O)N(c2ccc3c(c2)OCCO3)C1` (configuration not stated), the B-score result was “inactive”.

For the compound `Cc1cc2c(cc1C)[n+](C)cn2CC(O)COCC1CC=CCC1` (configuration not stated), the B-score was 12.6 (active).

For `Cc1cc(NC(=O)c2cnn3cccnc23)n(-c2ccccc2)n1`, the B-score was 6.76 (active).

With `Cc1ccc(C(=O)c2ccc(N3CCN(C)CC3)c([N+](=O)[O-])c2)cc1`, the B-score was 6.4 (active).

For the compound `Cc1cc(O)c(Sc2ccccc2)c(=O)o1`, the B-score result is “inactive”.

In the case of `CCCCn1c(N)c(N(CCC(C)C)C(=O)c2ccc([N+](=O)[O-])o2)c(=O)[nH]c1=O`, the B-score result was “inactive”.

As for `O=[N+]([O-])c1ccc(N2CCN(S(=O)(=O)c3ccc4ccccc4c3)CC2)cc1NCc1ccco1`, the B-score entry was “inactive”.

Take `CC1(C)Cc2c(sc3nc4n(c(=N)c23)CCCCC4)CO1`: the B-score was 7.43 (active).

`CCCCCCCCCCOC(=O)Cn1c(COc2cccc(OC)c2)[n+](C)c2ccccc21`: the B-score was 10.7 (active).

Take `CCN1/C(=C/C(=S)Nc2ccccc2)Sc2ccccc21`: the B-score result is “inactive”.

On to `CSc1ccc(/C=N\NC(=O)CC(=O)NC(C)C)cc1`, for which the B-score result was “inactive”.

For the compound `O=S(=O)(NCCCc1ccccc1)c1ccc(Br)cc1`, the B-score result was “inactive”.

In the case of `Cc1ccc(NC(=O)CSCC(=O)Nc2sccc2C#N)cc1`, the B-score entry is “inactive”.

Take `O=C(NCc1ccccn1)c1cnc2sccn2c1=O`: the B-score result was “inactive”.

Take `NC(N)=Nc1nc(-c2ccccc2)c2cc(Cl)ccc2n1`: the B-score result was “inactive”.

Turning to `CC(Sc1nc2ccccc2c(=O)n1Cc1ccco1)C(=O)c1ccccc1` (configuration not stated), the B-score was 7.82 (active).

`COc1ccc(Nc2nnc(C)c3ccccc23)cc1`: the B-score result was “inactive”.

As for `COc1cc(C(=O)N(C)Cc2cccc(OC)c2OC)ccc1OCC(=O)Nc1cccc(C(F)(F)F)c1`, the B-score entry was “inactive”.

`CN(C)C1=NC[C@H](Cc2ccccc2)N1CCc1ccc(F)cc1`: the B-score result is “inactive”.

For the compound `COc1nc(N=C(N)N)nc2c(C)cccc12`, the B-score was 8.19 (active).

For the compound `Brc1cnc2ccccc2c1N1CCCCC1`, the B-score entry is “inactive”.

For `CCOc1ccc(C2c3[nH]c4ccccc4c3CCN2Cc2cn(CC)nc2C)cc1` (configuration not stated), the B-score result was “inactive”.

In the case of `CCCCn1c(N)c(N(CC(C)C)C(=O)c2ccc(-n3c(C)ccc3C)cc2)c(=O)[nH]c1=O`, the B-score entry was “inactive”.

For `COc1ccc(C2CC(c3ccc([N+](=O)[O-])cc3)=NN2C(C)=O)cc1` (configuration not stated), the B-score entry was “inactive”.

Take `Nc1scc[n+]1Cc1cccc2cccnc12`: the B-score is 6.75 (active).

Regarding `CCOC(=O)C1CCN(c2ccc(C(=O)O)cc2[N+](=O)[O-])CC1`, the B-score entry is “inactive”.

On to `CC(=O)Nc1ccc(C(=O)Nc2cccc(S(=O)(=O)NC3=NCCC3)c2)cc1`, for which the B-score entry is “inactive”.

As to `CC(C)CC(CO)N1CCN(C(=O)c2ccc(Cl)cc2Cl)CCC1=O` (configuration not stated), the B-score result is “inactive”.

Turning to `COc1ccc(C(=O)NCC(c2ccco2)N2CCc3ccccc32)cc1OC` (configuration not stated), the B-score result was “inactive”.

As to `O=C(C1CCCO1)N1CCC(c2nc3ccccc3[nH]2)CC1` (configuration not stated), the B-score result is “inactive”.

On to `O=C(Nc1ccc(C(=O)N2CCOCC2)cc1)Nc1cccc(C(F)(F)F)c1`, for which the B-score result was “inactive”.

As for `COc1ccc(-c2cc(C(=O)N/N=C/c3cccnc3)c3ccccc3n2)c(OC)c1`, the B-score entry was “inactive”.

In the case of `CSc1ccccc1NC(=O)c1cnc2sc(C)cn2c1=O`, the B-score entry is “inactive”.

Turning to `Nc1ccccc1SC(C[N+](=O)[O-])c1ccccc1` (configuration not stated), the B-score result was “inactive”.

Regarding `O=C(c1cc(Cl)cc(Cl)c1)N1CCC(=O)N(C(COCc2ccccc2)Cc2ccccc2)CC1` (configuration not stated), the B-score entry was “inactive”.

For `Cc1nc2ccccc2c(=O)n1CCCn1ccnc1`, the B-score is 8.67 (active).

For `O=C1c2ccccc2C(=O)c2c1cccc2N1CCN(C/C=C/c2ccccc2)CC1`, the B-score entry is “inactive”.

Consider `CCN1CCN(c2ccc([N+](=O)[O-])cc2C(=O)c2ccc(Cl)cc2)CC1`, for which the B-score is 8.73 (active).

For `CCOC(=O)C1CCN(C(=O)COC(=O)C2CCN(S(=O)(=O)c3ccc4c(c3)OCCO4)CC2)CC1`, the B-score result was “inactive”.

`COc1ccccc1CCC(=O)NNC(=O)c1ccncc1`: the B-score result is “inactive”.

With `CCOC(=O)c1cnc2sccn2c1=O`, the B-score entry was “inactive”.

As for `CN(C)/C=C/C(=O)c1cnc2sccn2c1=O`, the B-score was 6.34 (active).

On to `COc1ccc(/C=C2\SC(=S)N(CCCC(=O)NC3CCCC3)C2=O)cc1OC`, for which the B-score entry was “inactive”.

As for `CCOC(=O)c1c(C)oc2cc(Sc3ccccc3)c(O)c(O)c12`, the B-score result was “inactive”.
